From PubChem BioAssay (NCATS)
Inconclusive results are not listed. Entries that show only a call come without a potency. Unmarked numbers belong to inactive results. Active and inactive are the calls of the source. Calls come from the whole dose curve; as a rule, active = well fitted cell-killing curve with a large enough effect; inconclusive = small, poorly fitted or top-dose-only effect, or effect the other way; inactive = no such curve, though single readings can be large or run the other way.

What was measured:
[1] = Viability qHTS for spleen associated tyrosine kinase inhibitor (SYKi) naive MV4-11 cells (AID 1963823); conditions: MV4-11 AML viability, CellTiter-Glo luminescence, 72 h; series mostly up to 45 µM; note: nearly all actives have a fitted effect of over 40% in size
Summary of the method: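 CellTiter-Glo luminescence, 10 min room-temperature incubation, gave viability. Cells: naive MV4-11 (500/well), treated 72 hr at 37 C, 5% CO2.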

[2] = Viability qHTS for spleen associated tyrosine kinase inhibitor (SYKi) drug resistant MV4-11 cells (AID 1963824); conditions: SYKi-resistant MV4-11 viability, CellTiter-Glo, 72 h; series mostly up to 45 µM; note: nearly all actives have a fitted effect of over 35% in size
Summary of the method: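 CellTiter-Glo luminescence, read 10 min after reagent addition, reports viability after a 72 hr compound exposure. Cells are an MV4-11 line made resistant to SYK inhibition, seeded at 500 per well onto compound-containing plates.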
Potency is the fitted concentration of half-maximal effect.

Structure (SMILES) | Potency [1] | Potency [2] | viability (% of control) [1] | viability, % of control [2]
Oc1cccc(C2NC(=S)Nc3cccc(F)c32)c1 (stereo unspecified) | 4.61 µM (active) | 2.91 µM (active) |  | 
C/C=C(\C)C(=O)O[C@H]1[C@H](O)[C@]2(COC(C)=O)[C@H](O)C[C@]3(C)C(=CCC4[C@@]5(C)CC[C@H](O[C@@H]6O[C@H](C(=O)O)[C@@H](O[C@@H]7O[C@H](CO)[C@@H](O)[C@H](O)[C@H]7O)[C@H](O)[C@H]6O[C@@H]6O[C@H](CO)[C@@H](O)[C@H](O)[C@H]6O)[C@](C)(CO)C5CC[C@]43C)[C@@H]2CC1(C)C (stereo partly specified) |  |  | 88% [at 9.25 µM] | 97.8% [at 9.25 µM]
C[C@@H]1O[C@@H](O[C@H]2[C@H](OC(C#N)c3ccc(O)cc3)O[C@H](CO)[C@@H](O)[C@@H]2O)[C@H](O)[C@H](O)[C@H]1O (stereo partly specified) | inactive | inactive |  | 
CCC(=O)OCC(=O)[C@@]1(OC(=O)CC)[C@@H](C)C[C@H]2[C@@H]3CCC4=CC(=O)C=C[C@]4(C)[C@@]3(F)[C@@H](O)C[C@@]21C | 18.4 µM (active) | 20.6 µM (active) |  | 
C=CC1(C)CC(OC(=O)/C(C)=C\COC(C)=O)C(C(=C)C(=O)O)C(O)C1C(=C)CO (stereo unspecified) | inactive | inactive |  | 
Nc1ncnc2c1nc(Cl)n2C1OC2COP(=O)(O)OC2C1O (stereo unspecified) | 0.517 µM (active) | 0.461 µM (active) |  | 
OC[C@H]1O[C@@H](O[C@@H]2OC=C[C@H]3[C@H](O)[C@@H]4O[C@]4(CO)[C@@H]23)[C@H](O)[C@@H](O)[C@@H]1O | inactive | inactive |  | 
C[C@@]1(C(=O)O)CCC[C@@]2(C)C3=CC[C@H]4C[C@@]3(CC[C@H]12)CC4(O)CO (stereo partly specified) | inactive | inactive |  | 
